# Experimental data reported in PubChem BioAssay (NCI).
# This is part of a sample that, as a whole, favours compounds with a hit. Of some 83,000 tested, about 20% had one in any assay.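 Activity criterion: percent growth below 10, measured after cells in 96-well plates were exposed to a single compound concentration for 48 hours.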 A number with no mark means an inactive call. Activity calls are given as the source filed them.
# What was measured:
# Experiment in all cases: NCI-60 one-dose screen, 48 h (100 = growth as untreated, 0 = no growth, -100 = all killed)
# K-562 leukemia = settings: 10 µM unless noted
# MALME-3M melanoma = settings: 10 µM unless noted
# MDA-MB-231 breast = settings: 10 µM unless noted
# RXF 393 renal = settings: 10 µM unless noted
# SF-268 CNS = settings: 10 µM unless noted
# SF-295 CNS = settings: 10 µM unless noted
# SF-539 CNS = settings: 10 µM unless noted
# UACC-257 melanoma = settings: 10 µM unless noted
# M14 melanoma = settings: 10 µM unless noted
# HCT-15 colon = settings: 10 µM unless noted
# HT29 colon = settings: 10 µM unless noted
# SNB-75 CNS = settings: 10 µM unless noted
# SNB-19 CNS = settings: 10 µM unless noted
# U251 CNS = settings: 10 µM unless noted
# PC-3 prostate = settings: 10 µM unless noted
# SK-MEL-5 melanoma = settings: 10 µM unless noted
# UACC-62 melanoma = settings: 10 µM unless noted
# LOX IMVI melanoma = settings: 10 µM unless noted
# SK-MEL-28 melanoma = settings: 10 µM
# SK-MEL-2 melanoma = settings: 10 µM unless noted
Compound,growth (K-562 leukemia),growth (MALME-3M melanoma),growth (MDA-MB-231 breast),growth (RXF 393 renal),growth (SF-268 CNS),growth (SF-295 CNS),growth (SF-539 CNS),growth (UACC-257 melanoma),growth (M14 melanoma),growth (HCT-15 colon),growth (HT29 colon),growth (SNB-75 CNS),growth (SNB-19 CNS),growth (U251 CNS),growth (PC-3 prostate),growth (SK-MEL-5 melanoma),growth (UACC-62 melanoma),growth (LOX IMVI melanoma),growth (SK-MEL-28 melanoma),growth (SK-MEL-2 melanoma)
COc1cc2nc(-c3cccc4cccnc34)nc(NC3CCN(Cc4ccccc4)CC3)c2cc1OC,-49.4% (active),-76.6% (active),-89.5% (active),-79.8% (active),-68.8% (active),-87.2% (active),-86.6% (active),-62.4% (active),-80% (active),-80.9% (active),-87.2% (active),-87.8% (active),-78.2% (active),-78.4% (active),-84.4% (active),-96.8% (active),-82.3% (active),-82.3% (active),-76.9% (active),-77.8% (active)
CCN(CC)CCCNc1ccnc2cc3ccccc3cc12,66.3%,40.6%,56.4%,35.7%,60.2%,-34% (active),30.8%,75.5%,81.9%,43.2%,74.6%,36.6%,71.3%,46.8%,60.7%,50.6%,69.8%,53.9%,65.3%,57%
O=c1c(-c2nc3ccccc3[nH]2)cc2ccccc2n1Cc1cn(Cc2ccc(N3CCOCC3)cc2)nn1,100%,64.2%,71.5%,35.7%,22.6%,95.4%,52.6%,78.7%,80.1%,78.6%,56.3%,5.39% (active),48%,64.3%,65.9%,71.9%,79.2%,78.7%,76.2%,86.9%
Cn1cc(-c2ccc3ncc(-c4ccc(CC(=O)Nc5cc(C(C)(C)C)no5)cc4)nc3c2)cn1,22.5%,25%,28.7%,32.3%,36%,47.2%,27.3%,61.2%,34.6%,16.3%,51.6%,43.7%,62.6%,40.8%,49.7%,28.7%,42.6%,45.7%,53.2%,38.1%
CC(=O)c1ccc(Nc2nc(NCCO)nc(Nc3ccc(Cl)cc3)n2)cc1,78%,93.5%,82.5%,67.2%,91.9%,97.8%,87.2%,88.4%,114%,73.9%,96.8%,77.5%,92.4%,99.7%,90.5%,74.9%,78%,87.9%,95.2%,95.2%
COc1cc(/C=C2\CN(C)C/C(=C\c3cc(CN4CCOCC4)c(O)c(OC)c3)C2=O)cc(CN2CCOCC2)c1O,29.1%,65.6%,69.5%,78%,56.9%,77.1%,34.8%,71.2%,66.4%,64.8%,6.39% (active),26.3%,58.5%,20.7%,60.8%,72.3%,35.8%,11.7%,77.3%,72.2%
NC1(N2SC(S)=C3CCCC=C32)CCCCC1,84.9%,102%,107%,129%,96.3%,115%,104%,99.8%,101%,108%,97.1%,91.7%,96.9%,101%,109%,104%,104%,94.7%,114%,111%
C=C1C(=O)O[C@H]2[C@H]1CC/C(COC(=O)/C=C\C(=O)O)=C\CC[C@@]1(C)O[C@@H]21,109%,99.8%,103%,111%,100%,96.7%,93.2%,99.8%,110%,105%,108%,79.4%,98.8%,108%,102%,102%,98%,99.4%,98.8%,112%
Cn1nc(C(C)(C)C)cc1NC(=O)Cc1ccc(/C=C2\C(=O)Nc3ccccc32)cc1,22.3%,58%,66.4%,70.9%,63.1%,51.7%,54.9%,41.4%,56.5%,48.4%,58.4%,75.1%,63.9%,55.5%,42.1%,5.57% (active),41%,53.8%,76.7%,54.3%
Cn1c(=O)n(C)c2cc(CNCCNc3ccnc4cc(Cl)ccc34)ccc21,5.18% (active),43.6%,62.5%,52.1%,97.9%,-69.4% (active),58.9%,-61.8% (active),-52.8% (active),9.62% (active),6.95% (active),69.6%,89%,51.5%,64.2%,72.3%,-46.8% (active),9.85% (active),-36.1% (active),65.7%
COc1ccc(/C=C/C(=O)c2ccc3cc(OC)c(OC)cc3c2)cc1OC,8.48% (active),90.6%,101%,84.2%,70.7%,70.8%,23.5%,70.2%,64.2%,27.5%,6.78% (active),49.7%,71.9%,22.8%,42%,36.7%,57.6%,6.59% (active),96.3%,83.6%
CCn1c(SCC(=O)Nc2cc(C(F)(F)F)ccc2Cl)nc2ccccc2c1=O,-46.2% (active),-15.6% (active),-25.6% (active),44.4%,32.6%,67.3%,69.1%,-32% (active),-67% (active),36.7%,15.7%,13.4%,93.5%,47.9%,17.5%,25.7%,-79.1% (active),-7.15% (active),-28.6% (active),87.3%
NC1C(N)C(N)C1N (configuration not stated),99.5%,114%,94.2%,125%,109%,126%,100%,101%,101%,109%,106%,71.8%,94.3%,101%,96.1%,113%,99.1%,95.1%,,92%
O=C(/C=C/c1cccc(Cl)c1)OCc1ccc2cc1OCC#C/C=C\C#CCO2,81.9%,99.7%,90.7%,101%,106%,109%,100%,88.8%,103%,102%,89.3%,80.9%,93.9%,102%,96.2%,106%,89.2%,88.4%,,113%
O=C(c1nc2ccccc2[nH]1)C1C(c2ccc([N+](=O)[O-])cc2)C2CC3CCCCC3N2[C@@]12C(=O)Nc1cc(Cl)ccc12 (some centres not stated),12.2%,15%,26.6%,14.7%,41.3%,16.5%,40.4%,25.7%,21.2%,11%,18.5%,27.4%,27.5%,25.5%,22.3%,-57.1% (active),20.5%,25.1%,,48.3%
